According to PubChem BioAssay (NCI):
This is part of a sample that, as a whole, favours compounds with a hit. Of some 83,000 tested, about 20% had one in any assay.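 A percent growth of 40 corresponds to 60% growth inhibition; 0 means no net growth; -100 means all cells died. Active threshold: below 10.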 Unmarked numbers belong to inactive results. Calls of active or inactive are those of the source.

Experiments:
Assay in all cases: NCI-60 one-dose screen, 48 h (100 = growth as untreated, 0 = no growth, -100 = all killed)
Details in all cases: 10 µM unless noted
[1] = system: NCI-H23 lung
[2] = system: NCI-H226 lung
[3] = system: HOP-62 NSCLC
[4] = system: NCI-H460 lung
[5] = system: HOP-92 NSCLC
[6] = system: NCI-H522 lung
[7] = system: A549/ATCC NSCLC
[8] = system: 786-0 renal
[9] = system: COLO 205 colon
[10] = system: DU-145 prostate
[11] = system: K-562 leukemia
[12] = system: MALME-3M melanoma
[13] = system: MDA-MB-231 breast
[14] = system: RXF 393 renal
[15] = system: SF-268 CNS
[16] = system: SF-295 CNS
[17] = system: SF-539 CNS
[18] = system: UACC-257 melanoma
[19] = system: M14 melanoma

SMILES | growth [1] | growth [2] | growth [3] | growth [4] | growth [5] | growth [6] | growth [7] | growth [8] | growth [9] | growth [10] | growth [11] | growth [12] | growth [13] | growth [14] | growth [15] | growth [16] | growth [17] | growth [18] | growth [19]
O=C(c1ccccc1)N1N=C(c2ccc(-n3ccc(C(F)(F)F)n3)cc2)CC1c1ccc[nH]1 (stereo not given) | 96.4% | 95.1% | 105% | 100% | 113% | 76.5% | 82% | 87.3% | 101% | 104% | 65.1% | 93.6% | 97.6% | 97.1% | 98.6% | 97.1% | 92.6% | 90.1% | 79%
Cc1[nH]n(C(=O)c2ccncc2)c(=O)c1N=Nc1ccc(F)c(Cl)c1 | 92.1% | 91.9% | 95.8% | 109% | 89.7% | 103% | 107% | 92.9% | 126% | 139% | 21.4% | 104% | 100% |  | 94.2% | 91.1% | 97% | 11.7% | 99.8%
CCCN=C(N)c1ccc(NC(=O)c2ccc(C(=O)Nc3ccc(C(N)=NCCC)cc3)cc2)cc1 | 93.1% | 73.4% | 86.2% | 99.1% | 88.6% |  | 97.4% | 98.7% | 70.5% | 107% | 91% | 88.1% | 96.6% | 96.5% | 95.8% | 90.3% | 92.8% | 101% | 98.4%
COc1ccc(Nc2nc(N)nc3c2CCc2occc2-3)cc1 | 92.4% | 97.1% | 98.4% | 108% | 99.6% | 76.9% | 103% | 95.5% | 116% | 102% | 92.4% | 110% | 99.5% | 114% | 100% | 86.2% | 96.8% | 108% | 93.6%
CCCCCCOc1ccc(C(=N)N(CCCC)CCCC)c2ccccc12 | -94.6% (active) | -70.5% (active) | -89% (active) | -57.7% (active) | -81.7% (active) | -84.6% (active) | -83.1% (active) | -94% (active) | -79.9% (active) | -92.4% (active) | -42.3% (active) | -82.7% (active) | -89.7% (active) | -94.5% (active) | -84.4% (active) | -89.1% (active) | -92.8% (active) | -85.5% (active) | -96.1% (active)
COc1ccc(C(=O)/C=C/c2c(OC)cc(OC)cc2OC)c(OC)c1 | 26.1% | 69.5% | 40.4% | 8.76% (active) | 31.5% | -6.76% (active) | 31.6% | 26.2% |  | 18.3% | 18.5% | 3.17% (active) | 44.4% |  | 36.5% | 11.3% | 8.25% (active) | 28.9% | 4.81% (active)
COc1ccc(/C=C2\COc3ccc(-c4ccccc4)cc3C2=O)cc1O | 50.5% | 96.2% | -41.9% (active) | 16.7% |  | 17.8% | 62% | -21.8% (active) | 63.9% | -2.34% (active) | 2.96% (active) | 74.7% | 41.6% |  | 13.3% | 24.2% | -0.576% (active) | 48.3% | 22.9%
COc1cccc(/C=C2\COc3ccc(-c4ccccc4)cc3C2=O)c1 | 44.9% | 65.7% | -32.3% (active) | -22.3% (active) | -3.57% (active) | 25.2% | 37% | -45.4% (active) | -23.4% (active) | -40.2% (active) | -2.92% (active) | 101% | 32.3% |  | 4.23% (active) | -44.8% (active) | -29.8% (active) | 49.2% | 23.6%
O=S(=O)(NCCCNc1nccc(-c2c(-c3ccccc3)nc3occn23)n1)c1ccc(Cl)cc1 | 94.2% | 75.3% | 95.1% | 85% | 93.8% | 77.9% | 65.8% | 82.5% | 69.1% | 85.5% | 50.6% | 91.8% | 93.3% |  | 80% | 93.3% | 110% | 105% | 71%
Cc1ccccc1-c1cc(Cc2ccc(F)cc2)c(=O)[nH]n1 | 98.3% | 105% | 95% | 107% | 99.8% | 95.1% | 33.4% | 111% | 108% | 130% | 84.8% | 88% | 109% |  | 94.6% | 123% | 94.2% | 137% | 118%
Nc1nnc2cc(Cl)ccc2n1 | 110% | 92% | 115% | 115% | 65.6% | 94.7% | 108% | 129% | 103% | 105% | 83.9% | 126% | 96.9% |  | 112% | 140% | 111% | 127% | 113%
CN(C)C(=O)OCc1nc2c(N3CCOCC3)nc(-c3ccccc3)nc2n1C | -67.3% (active) | -66.1% (active) | -46.9% (active) | -71.8% (active) | -68.4% (active) | -46.8% (active) | -29.6% (active) | -71.3% (active) | -70.5% (active) | -74.4% (active) | 5.32% (active) | -92.8% (active) | -86.5% (active) |  | -59.9% (active) | 29.9% | -98.3% (active) | -65.4% (active) | -54.5% (active)
COc1ccc(/C=N/NC(=O)c2cccc3cc[nH]c23)cc1O | 55.7% | 90.4% | 36.3% | 7.44% (active) | 57.2% | 54.8% | 50.5% | 30.9% | 55.7% | 28.3% | 27.8% | 43% | 55.2% |  | 53% | -20.3% (active) | -18.8% (active) | 47.3% | 0.307% (active)
CCCCCCCCCCCCC1CCC/C=C\CCC(=O)O1 (stereo not given) | 88.6% | 100% | 111% | 104% | 111% | 91.8% | 55% | 95.4% | 101% | 115% | 101% | 108% | 99.3% |  | 101% | 103% | 104% | 119% | 95.2%
COC(=O)C1=C(C(=O)ONCCN(C)C)C2C=CC1(C(Cc1ccccc1)Nc1ccc(F)cc1)O2 (stereo not given) | 91.6% | 108% | 101% | 113% | 89.7% | 19.2% | 98.1% | 106% | -14.7% (active) | 95.6% | 10.5% | -9.2% (active) | 108% | 111% | 91.7% | 113% | 97.3% | 104% | 101%
O=C(CN1CCOCC1)Nc1ccc2ncnc(Nc3ccc(OCc4cccc(F)c4)c(Cl)c3)c2c1 | 89.6% | 85.1% | 84.5% | 67.5% | 60% | 25.2% | 49.9% | 66.2% | 66.7% | 50.5% | 43.9% | 83.7% | 71% |  | 68.7% | 73.9% | 75.3% | 87.9% | 68.5%
